Assay outcomes as filed in PubChem.
Shiga toxin inh = Shiga toxin inhibition. Vero cells, Shiga toxin protein synthesis inhibition reporter. inhibition, % at 38.7 µM. 290,000 tested, 9.2% active. AID 2315; in the data active = inhibition mostly above about 28%, no sharp cut-off; inactive = mostly below about 43%
NS1 inh = influenza NS1 inhibition; Potency, µM (titrated, usually from 46.1 µM); 270,000 tested, 0.4% active; AID 2326; calls by dose curve; note: actives are rising curves; nearly all actives have a fitted effect of over 50% in size
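A cell-based growth assay was used: compounds that relieve NS1-induced slow growth of budding yeast raise OD600. Assay medium was yeast nitrogen base with ammonium sulphate and -URA supplement, pH 6.0, with 2% galactose.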
Sm TGR block = S. mansoni TGR enzyme inhibition. Potency, µM (highest dose often 114 µM), most hits filed as inhibitors. 360,000 tested, 3% active. purified TGR, DTNB reduction, TNB absorbance 405 nm. Q962Y6; note: nearly all actives have a fitted effect of over 60% in size
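First, TGR (20 nM dispensed) and NADPH were mixed with compound. Second, a 15 min room-temperature incubation followed. Third, further NADPH and then DTNB were added to start the reaction. Finally, TNB absorbance was monitored kinetically.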
CHX counter = affects cycloheximide protein synthesis inhibition readout, counter-screen; 300,000 tested, 12% active; AID 2314; max response, %; cell reporter, cycloheximide protein synthesis inhibition counterscreen; in the data active = max response mostly above about 13%, no sharp cut-off; inactive = mostly below about 14%; note: read at 38.3 µM for the half of the compounds with a filed dose
Pf growth 48h = inhibits P. falciparum growth in the first generation, 48 h; P. falciparum luciferase growth in erythrocytes, 48 h; Potency, µM (top dose mostly 28.7 µM), hits mostly inhibitors; 310,000 tested, 5.9% active
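Erythrocytes infected with P. falciparum carrying an integrated firefly luciferase reporter (2% hematocrit, 0.1% parasitemia final) were exposed to compounds in RPMI 1640 with 0.5% Albumax at 37 C, 5% CO2. Growth inhibition was scored as reduced luminescence.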
Pf growth 96h = P. falciparum growth inhibition at 96 hours; P. falciparum luciferase reporter growth, 96 h; Potency, µM (highest dose often 28.7 µM), usual class: inhibitors; 320,000 tested, 6.9% active; AID 504834
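Luminescence readout: decreased luciferase signal marks inhibited growth of reporter-expressing P. falciparum in infected red cells (2% hematocrit, 0.05% parasitemia final), exposed to compound two generations (96 h, 37 C, 5% CO2).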
Hits are given with their value; . = inactive; ? = inconclusive; / = not tested or not shown; [ ] = another dose, or the depositor's remark. Hits are enriched below; roughly 21% of the tested compounds scored in any of these assays. Unless noted, calls come from the whole dose curve; as a rule, active = well fitted curve in the direction sought with a large enough effect; inconclusive = small, poorly fitted or top-dose-only effect, or another doubt; inactive = no such curve, though single readings can be large; an effect the other way counts as inactive or inconclusive.

SMILES | Shiga toxin inh | NS1 inh | Sm TGR block | CHX counter | Pf growth 48h | Pf growth 96h
O=[N+]([O-])c1cccc(-c2nc(-c3ccccn3)no2)c1 | 72 | . | . | 46 | . | .
CC(C)(C)NC(=S)N/N=C/c1cc(Br)c(O)c(Br)c1 | . | . | . | . | ? | 7.4µM
Cc1nn(-c2ccccc2)c(C)c1/C=N/NC(=O)c1cc(-c2ccc(Br)s2)[nH]n1 | . | . | . | . | . | .
O=C(N/N=C/c1c(F)cccc1Cl)c1cc(C2CC2)[nH]n1 | 76.6 | . | . | 30.2 | . | .
O=C(/C=C/c1ccccc1)NC(=S)Nc1ccc(CN2CCOCC2)cc1 | . | . | . | . | . | .
COc1ccc(S(=O)(=O)N2CCN(C(=O)COc3ccc4c(C)cc(=O)oc4c3)CC2)cc1 | . | . | . | . | ? | 4.7µM
O=C(COC(=O)c1ccc(S(=O)(=O)NCc2ccco2)cc1)Nc1ccccc1 | / | / | ? | / | . | .
Cc1ccc2c(c1)c1nc3ccccc3nc1n2CCN1CCOCC1 | . | . | . | 10.9 | . | /
O=C(NC1CCN(S(=O)(=O)c2ccc(F)cc2)CC1)c1ccc(F)cc1 | . | . | . | . | . | 11.7µM
Cc1ccc(C2=NS(=O)(=O)N(C)C(C(=O)NC3CCCC3)=C2)cc1 | . | . | . | . | . | .
CCOC(=O)COc1ccccc1C1Nc2ccccc2C(=O)N1c1cccc(Cl)c1 (stereo unspecified) | 66.2 | . | . | 36.4 | ? | .
COc1ccc(C(=O)/C=C/Nc2cccc(O)c2)cc1 | . | . | . | . | . | /
CC(C)C1=Nc2cccc3cccc(c23)N1 | . | . | . | . | ? | .
Clc1ccc2ncnc(NCc3ccc4c(c3)OCO4)c2c1 | . | / | / | . | / | /
CC(C)(CNC(=O)CNC(=O)c1ccc(Cl)cc1Cl)N1CCOCC1 | / | / | . | / | . | .
COc1ccc2oc(-c3ccccc3[N+](=O)[O-])cc(=O)c2c1 | 81 | . | / | 41 | ? | .
CCS(=O)(=O)N1CCc2cc(C(=O)Nc3cccc(C)c3C)ccc21 | / | / | . | / | / | /
CC(=O)O[C@@H]1CC[C@@]2(C)[C@H](C1)[C@H](OC(C)=O)C[C@@H]1[C@@H]2C[C@H]2[C@@H]3CN4C[C@H](C)CC[C@H]4[C@H](C)[C@H]3CC[C@@]12O | . | / | / | . | / | /
CCN(CC(=O)NCc1ccc(F)cc1)C(=O)c1ccc(C)o1 | . | . | . | . | . | .
CCN(CC)CCCNC(=O)c1c(O)c2ccccc2n(Cc2ccccc2)c1=O | . | . | . | . | 9.28µM | .
O=C(Nc1cccc(Cl)c1)N1CCN(C2c3ccccc3-c3ccccc32)CC1 | . | . | . | . | 9.28µM | ?
CCCCCN(CCCCC)C(=O)[C@H](CCC(=O)O)NC(=O)[C@H](Cc1ccc(OP(=O)(O)O)cc1)NC(C)=O | . | / | / | . | / | /
Cc1c(C(N)=O)nnn1-c1ccc(Br)cc1 | / | / | . | / | / | /
Oc1ccc(/C=N/Nc2nc(N3CCCCCC3)nc(N3CCCCCC3)n2)c(O)c1 | . | / | . | . | ? | .
CCOC(=O)Cc1csc(NC(=S)NC(=O)c2ccccc2Br)n1 | . | . | . | 20 | . | .
SMILES | Shiga toxin inh | NS1 inh | Sm TGR block | CHX counter | Pf growth 48h | Pf growth 96h
Cc1sc2ncnc(N/N=C/c3ccc(O)cc3)c2c1C | . | . | . | . | . | ?
CCN(CC)C(=O)Nc1ccc(OC[C@H](O)CNC(C)(C)C)c(C(C)=O)c1 | / | / | / | / | . | .
CCN1CCN(CCCCSc2ccccc2)CC1 | . | . | . | . | . | ?
Clc1ccc2sc(C3CCNCC3)nc2c1 | 56 | . | . | 36 | . | .
Cc1cccc(C)c1OCC(=O)N/N=C/c1cc2c(cc1[N+](=O)[O-])OCO2 | . | . | . | . | / | ?
O=C(/C=C/c1ccco1)Nc1ccc2c(c1)OCO2 | 113 | / | 14µM | 38 | . | .
CCC(NC(=O)c1ccncc1)c1ccccc1 (stereo unspecified) | . | . | . | . | . | 15µM
CC(C)CSc1ccccc1NC(=O)c1sc2nc(-c3ccncc3)ccc2c1N | / | / | . | / | / | /
CCCCNC(=O)c1onc(CSc2cccc3ccccc23)c1C(=O)O | . | . | . | . | . | .
COc1cc2cncc(Cc3ccc(Cl)cc3)c2cc1OC | / | / | . | / | 8.28µM | ?
CCOC(=O)C1(Cc2cccc(OC)c2)CCN(Cc2ccccc2)CC1 | . | . | . | . | ? | ?
COc1ccc(NC(=O)c2ccco2)cc1NC(=O)c1cc(OC)c(OC)c(OC)c1 | / | / | . | / | / | /
Cc1ccnc(SCc2nc3ccccc3s2)n1 | 62.0 | . | . | 32.4 | / | .
CCc1cc(=O)oc2c(C)c(OCC(=O)NC3CC(C)(C)NC(C)(C)C3)ccc12 | . | . | . | . | ? | 10µM
Cc1nc(Sc2ccccc2)c(C#N)cc1-c1ccccc1 | 50.4 | . | . | 28.3 | ? | ?
COc1ccc(CSc2nc3ccccc3c(=O)n2CCCN2CCOCC2)cc1F | . | / | . | . | ? | 8.3µM
Cc1nn(-c2ccccc2)c(C)c1C(=O)OC(C)C(=O)NC1CCCCC1C (stereo unspecified) | / | / | . | / | ? | ?
O/C(=C\c1nc2ccccc2[nH]1)c1cccs1 | 86.6 | . | ? | 28.0 | ? | ?
Cc1ccc(NC(=S)/C(=C(\[O-])c2ccc(F)cc2)[n+]2ccccc2)cc1 | . | / | . | 21.3 | . | .
CCOc1ccc(CC(=O)NC2CC(=O)N(c3ccc4c(c3)OCCO4)C2)cc1 (stereo unspecified) | / | / | . | / | / | /
COc1ccc(N2C(=O)/C(=C/C=C/c3ccccc3[N+](=O)[O-])C(=O)NC2=S)cc1 | . | / | 45µM | . | . | .
Nc1ccc(C(=O)c2cccs2)cc1[N+](=O)[O-] | 71 | . | . | 28 | . | .
COc1ccc(CCNC(=O)c2cc3c(=O)n4cccc(C)c4nc3n(Cc3ccco3)c2=N)cc1OC | . | ? | . | . | 13µM | 1.7µM
COc1ccc(C2Nc3ccccc3C(=O)N2O)cc1OC (stereo unspecified) | . | . | . | 20.3 | . | .
CCOC(=O)c1c(NC(=O)c2ccc(N3C(=O)C4C5C=CC(C5)C4C3=O)cc2)sc2c1CCCC2 (stereo unspecified) | . | . | . | . | . | .
CN(C)/C=C1\C(=O)Nc2ccccc21 | . | . | . | . | . | /
COc1ccc(SCCCn2c(=O)c3c(ncn3C)n(C)c2=O)cc1 | . | . | . | . | . | ?
CCN1CCN(C(=O)c2cc(COc3ccc(C(C)=O)cc3OC)on2)CC1 | 75 | . | . | 43 | . | .
